Values without a mark were called inactive. For part of these data: Measured potencies and affinities stand elsewhere. Active and inactive are the calls of the source. Unless noted, the rule behind the calls is not given here.
How the values were obtained:
[1] = antimalarial activity against Dd2 strain (AID 2302;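 active = growth inhibition above 50% at the single 2 µM test dose, taken to imply half-maximal potency below 2 µM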;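 note: 0% = DMSO untreated growth and 100% = chloroquine plus artemisinin killed control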); settings: P. falciparum Dd2 in RBCs, LDH growth readout, 72 h; at 2 µM; hits give high values
[2] = human hepatoma cell viability loss – ATP luminescence, cytotoxicity control for P. falciparum antimalarial project, primary screen (AID 2303;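 active = inhibition above 50%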;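 note: 0% = DMSO wells and 100% = digitonin-killed cells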); settings: HepG2 viability, 24-48 h, at 10 µM, hits give high values
[3] = target: L-lactate dehydrogenase (Plasmodium falciparum (isolate CDC / Honduras)) (UniProt Q27743); assay: PfLDH activity inhibition – cell lysate, 3D7 strain, counter-screen for P. falciparum growth inhibition project (AID 2304);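 note: 0% = vehicle and 100% = reference inhibitor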; settings: P. falciparum 3D7 crude extract, LDH APAD/NBT absorbance; at 2 µM; hits give high values
[4] = inhibition of 3D7 malaria parasite growth – strain 3D7 (AID 2306);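 note: 0% = DMSO wells and 100% = chloroquine plus artemisinin control wells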; settings: P. falciparum 3D7 erythrocytic growth, LDH absorbance, 72 h; at 2 µM; hits give high values
[5] = target: Calcium-dependent protein kinase 1 (Plasmodium falciparum (isolate 3D7)) (UniProt P62344); assay: PfCDPK1 kinase inhibitors, biochemical, TCAMS library (AID 1159585; cut-off not given, nearly all actives have IC50 up to about 0.98 µM;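 note: inhibitors leave more ATP so luminescence rises with inhibition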); settings: recombinant PfCDPK1, Kinase-Glo ATP depletion luminescence
[6] = target: Plasmodium falciparum protein kinase 6 (PK6, PF3D7_1337100) (UniProt Q8IDW1); assay: PfPK6 kinase inhibitors, biochemical, TCAMS library (AID 1159586); settings: recombinant PfPK6, Kinase-Glo ATP depletion luminescence
[7] = target: Protein kinase 7 (PK7), Plasmodium falciparum 3D7 (PF3D7_0213400) (UniProt Q7YTF7); assay: inhibition of Plasmodium PK7 catalytic activity – biochemical, TCAMS antimalarial set, Kinase-Glo luminescence (AID 1159587); settings: recombinant PfPK7, Kinase-Glo ATP depletion luminescence
[8] = target: Calcium-dependent protein kinase 4 (Plasmodium falciparum (isolate 3D7)) (UniProt Q8IBS5); assay: PfCDPK4 kinase inhibitors, biochemical, TCAMS library (AID 1159588; cut-off not given, nearly all actives have IC50 up to about 0.91 µM); settings: recombinant PfCDPK4, Kinase-Glo ATP depletion luminescence
Sequence of Calcium-dependent protein kinase 4 (Plasmodium falciparum (isolate 3D7)) (Q8IBS5 whole entry, looked up): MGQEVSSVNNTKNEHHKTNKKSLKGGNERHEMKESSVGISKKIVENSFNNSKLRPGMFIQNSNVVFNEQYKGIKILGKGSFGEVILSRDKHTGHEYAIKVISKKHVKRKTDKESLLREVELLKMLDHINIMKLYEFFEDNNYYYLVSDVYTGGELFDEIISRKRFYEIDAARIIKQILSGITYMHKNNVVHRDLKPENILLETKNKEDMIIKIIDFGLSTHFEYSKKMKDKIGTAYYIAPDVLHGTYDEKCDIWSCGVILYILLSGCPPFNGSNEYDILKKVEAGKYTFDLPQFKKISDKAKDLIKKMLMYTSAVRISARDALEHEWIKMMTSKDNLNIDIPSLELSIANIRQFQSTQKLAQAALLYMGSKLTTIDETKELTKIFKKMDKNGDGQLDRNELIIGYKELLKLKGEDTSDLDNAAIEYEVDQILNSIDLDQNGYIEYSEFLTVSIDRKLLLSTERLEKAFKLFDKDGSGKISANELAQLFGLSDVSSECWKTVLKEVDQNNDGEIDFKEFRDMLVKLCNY

Sequence of Protein kinase 7 (PK7), Plasmodium falciparum 3D7 (PF3D7_0213400) (Q7YTF7 1-343): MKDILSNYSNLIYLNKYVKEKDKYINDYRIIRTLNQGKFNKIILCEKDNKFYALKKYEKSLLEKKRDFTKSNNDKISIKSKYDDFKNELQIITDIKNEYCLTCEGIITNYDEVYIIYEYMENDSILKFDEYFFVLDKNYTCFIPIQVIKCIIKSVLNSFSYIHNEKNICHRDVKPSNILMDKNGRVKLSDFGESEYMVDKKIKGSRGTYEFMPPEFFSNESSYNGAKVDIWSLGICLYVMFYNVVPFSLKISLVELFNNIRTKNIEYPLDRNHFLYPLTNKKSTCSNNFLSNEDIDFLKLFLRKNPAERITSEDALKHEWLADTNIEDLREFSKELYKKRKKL
Sequence of L-lactate dehydrogenase (Plasmodium falciparum (isolate CDC / Honduras)) (Q27743 whole entry, looked up): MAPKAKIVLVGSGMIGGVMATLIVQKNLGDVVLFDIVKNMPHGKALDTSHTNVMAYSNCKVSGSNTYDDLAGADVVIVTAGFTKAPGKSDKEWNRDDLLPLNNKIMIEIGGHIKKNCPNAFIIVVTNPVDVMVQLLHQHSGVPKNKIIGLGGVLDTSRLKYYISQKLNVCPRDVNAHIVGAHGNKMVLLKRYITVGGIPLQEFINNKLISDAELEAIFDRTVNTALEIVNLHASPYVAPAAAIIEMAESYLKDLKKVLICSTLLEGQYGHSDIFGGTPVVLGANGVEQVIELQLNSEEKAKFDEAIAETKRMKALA
Sequence of Plasmodium falciparum protein kinase 6 (PK6, PF3D7_1337100) (Q8IDW1 1-305): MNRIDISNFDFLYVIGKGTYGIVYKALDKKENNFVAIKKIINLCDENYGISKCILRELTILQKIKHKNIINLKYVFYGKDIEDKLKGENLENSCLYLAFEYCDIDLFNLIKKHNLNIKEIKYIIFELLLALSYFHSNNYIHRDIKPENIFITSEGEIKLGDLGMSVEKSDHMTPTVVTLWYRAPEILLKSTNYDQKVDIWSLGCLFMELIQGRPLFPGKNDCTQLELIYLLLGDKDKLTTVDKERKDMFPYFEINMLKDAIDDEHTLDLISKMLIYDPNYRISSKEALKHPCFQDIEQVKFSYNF
Sequence of Calcium-dependent protein kinase 1 (Plasmodium falciparum (isolate 3D7)) (P62344 whole entry, looked up): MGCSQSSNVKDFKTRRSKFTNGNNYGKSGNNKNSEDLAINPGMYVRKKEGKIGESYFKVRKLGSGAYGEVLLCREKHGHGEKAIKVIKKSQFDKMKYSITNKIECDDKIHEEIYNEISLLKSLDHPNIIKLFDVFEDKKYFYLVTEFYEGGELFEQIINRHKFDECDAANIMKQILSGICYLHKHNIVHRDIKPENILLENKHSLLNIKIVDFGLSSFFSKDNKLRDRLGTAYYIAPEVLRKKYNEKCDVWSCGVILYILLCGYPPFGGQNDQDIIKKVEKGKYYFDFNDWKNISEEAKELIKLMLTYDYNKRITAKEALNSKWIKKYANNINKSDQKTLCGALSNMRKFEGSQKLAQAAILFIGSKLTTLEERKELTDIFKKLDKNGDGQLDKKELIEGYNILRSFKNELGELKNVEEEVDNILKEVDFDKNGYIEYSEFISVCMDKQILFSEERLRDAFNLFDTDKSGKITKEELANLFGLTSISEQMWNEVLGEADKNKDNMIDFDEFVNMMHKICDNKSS

Structure (SMILES) | growth inhibition [1] | inhibition [2] | inhibition [3] | growth inhibition [4] | outcome [5] | outcome [6] | outcome [7] | outcome [8]
Cc1ccc(NS(=O)(=O)c2ccc(C(C)N3CCC(N4CCCCC4)CC3)cc2)cc1C (configuration not stated) | 82% (active) | 66% (active) | -2% | 97% (active) | inactive | inactive | inactive | inactive
COc1ccc(OCc2ccccn2)c(C2CCN(CCCCNC(=O)c3ccc(NC(=O)c4ccc(Cl)cc4)cc3)CC2)c1 | 71% (active) | 18% | 4% | 98% (active) | inactive | inactive | inactive | inactive
CCNC(=O)Nc1cccc(-c2cccc(-c3nc4c(C)cccc4[nH]3)c2)c1 | 31% | 7% | 4% | 85% (active) | inactive | inactive | inactive | inactive
CCCCCCN1CCCN(Cc2ccc(C(=O)Nc3ccc(C(C)C)cc3)cc2)CC1 | 50% (active) | 40% | -4% | 93% (active) | inactive | inactive | inactive | inactive
Cc1nnc2c(NC(=O)NC3CCCC3)cc3cc(-c4ccc(CN5CCN(C)CC5)cc4)ccc3n12 | 91% (active) | 100% (active) | -1% | 99% (active) | inactive | inactive | inactive | inactive
Cc1c(CNCCCNc2nc3ccncc3[nH]2)sc(Br)c1Br | 1% | -10% | 3% | 87% (active) | inactive | inactive | inactive | inactive
COc1cc(-c2[nH]c(-c3ccc(OCCN(C)C)cc3)cc2-c2ccncc2)ccc1Cl | 33% | 3% | 1% | 93% (active) | inactive | inactive | inactive | inactive
CN(C)CCCOc1ccc(CCNCc2cccc(Oc3ccc(Cl)cc3)c2)cc1 | 26% | 57% (active) | -4% | 94% (active) | inactive | inactive | inactive | inactive
CC1(C)N=C(NC(=O)c2cc([N+](=O)[O-])cc([N+](=O)[O-])c2)N=C(N)N1OCc1cccc2ccccc12 | 20% | 66% (active) | -6% | 94% (active) | inactive | inactive | inactive | inactive
Cc1ccc(-c2cc(C(=O)Nc3ccc(S(=O)(=O)N4CCCC(C)C4)cc3)[nH]n2)c(O)c1 (configuration not stated) | 99% (active) | 32% | -4% | 102% (active) | inactive | inactive | inactive | inactive
Cc1cccc(C(O)CNc2ccnc(Nc3cccc(-c4csc(C)n4)c3)n2)c1 (configuration not stated) | 88% (active) | 29% | 2% | 99% (active) | inactive | inactive | inactive | inactive
O=C(CCC1CCCC1)N(Cc1ccc(-c2ccc(CNCCc3ccccc3)cc2)cc1)C1CCCNC1 (configuration not stated) | 71% (active) | 99% (active) | -2% | 90% (active) | inactive | inactive | inactive | inactive
Cc1cc(Nc2ccc(O)cc2)nc2cc(O)ccc12 | 9% | 0% | -2% | 100% (active) | inactive | inactive | inactive | inactive
CCNC(C)(C)CN(Cc1ccc(-c2ccc(C(F)(F)F)cc2)cc1)C(=O)Cn1c(SCc2ccc(F)cc2)nc(=O)c2c1CCC2 | 94% (active) | 99% (active) | 2% | 95% (active) | inactive | inactive | inactive | inactive
O=C(Nc1cccnc1)c1cn(-c2ccccc2)nc1-c1cccs1 | 61% (active) | 3% | -3% | 99% (active) | inactive | inactive | inactive | inactive
CCOC(=O)c1ccc(Nc2cc(Nc3ccc(C(=O)OCC)cc3)nc(C)n2)cc1 | 33% | 4% | 4% | 99% (active) | inactive | inactive | inactive | inactive
Cc1ccc2c(=O)cc(CCc3cccc(F)c3F)n(CC(=O)N(Cc3ccc(-c4ccc(C(F)(F)F)cc4)cc3)C3CCN(C)CC3)c2n1 | 76% (active) | 49% | 0% | 86% (active) | inactive | inactive | inactive | inactive
CC(C)(C)c1nn(-c2ccccc2)c2[nH]c(=O)c(CNC3CCCC3)cc12 | 70% (active) | 7% | 5% | 100% (active) | inactive | inactive | inactive | inactive
O=C(Nc1ccc(OC2CCN(Cc3ccc(F)cc3)CC2)c(Cl)c1)c1ccc(F)cc1 | 95% (active) | 37% | -1% | 97% (active) | inactive | inactive | inactive | inactive
c1cc(CNCCN2CCNCC2)cc(-c2cccc(-c3nc4ccccc4[nH]3)c2)c1 | 1% | 11% | -3% | 89% (active) | inactive | inactive | inactive | inactive

Structure (SMILES) | growth inhibition [1] | inhibition [2] | inhibition [3] | growth inhibition [4] | outcome [5] | outcome [6] | outcome [7] | outcome [8]
CCCCCCN1CCCN(Cc2ccc(C(=O)Nc3ccc(F)c(F)c3)cc2)CC1 | 48% | 50% (active) | -8% | 84% (active) | inactive | inactive | inactive | inactive
CCNc1cc(C(=O)N[C@@H](Cc2ccccc2)[C@H](O)CN[C@H]2C[C@@H]3CC[C@H]2C3)cc(N2CCCCS2(=O)=O)c1 | 73% (active) | -4% | 1% | 99% (active) | inactive | inactive | inactive | inactive
O=C(Nc1ccc(Cl)c(Cl)c1)Nc1ccc2nccc(N3CCNCC3)c2c1 | 62% (active) | 18% | -6% | 99% (active) | inactive | inactive | inactive | inactive
c1csc(-c2nc(N3CCCC3)ncc2-c2ccsc2)n1 | 75% (active) | 1% | 3% | 89% (active) | inactive | inactive | inactive | inactive
CC1CCC2(CC1)N=C(N)N=C(N)N2OCc1cc2ccccc2c2ccccc12 (configuration not stated) | 41% | 27% | -2% | 97% (active) | inactive | inactive | inactive | inactive
CCC[C@@H]([C@@H](CC1CCC(C)CC1)C(=O)N[C@@H](CO)C(=O)Nc1nccs1)N(O)C=O (some centres not stated) | 84% (active) | 0% | -2% | 100% (active) | inactive | inactive | inactive | inactive
O=[N+]([O-])c1ccc(C(O)CNCCc2ccccc2)cc1OCc1ccccc1 (configuration not stated) | 67% (active) | -6% | -1% | 94% (active) | inactive | inactive | inactive | inactive
O=C(NCC1CCN(Cc2cccc(F)c2)C1)c1cc(-c2cccc(C(F)(F)F)c2)cs1 (configuration not stated) | 10% | 31% | -2% | 96% (active) | inactive | inactive | inactive | inactive
COc1ccc(Nc2nccc(NCC(O)c3cccc(C(F)(F)F)c3)n2)cc1 (configuration not stated) | 33% | 22% | -2% | 98% (active) | inactive | inactive | inactive | inactive
CO/C(=C\C=C\c1cc2cc(Cl)ccc2[nH]1)C(=O)NCCCN1CCN(c2cc(Cl)ccc2OC)CC1 | 21% | 41% | -2% | 97% (active) | inactive | inactive | inactive | inactive
CN1CCN(CCCCCCNc2c3ccccc3nc3ccccc23)CC1 | -4% | 35% | -3% | 101% (active) | inactive | inactive | inactive | inactive
Cc1cccc2[nH]c(-c3ccc(-c4cccc(NC(=O)Nc5ccc6c(c5)OCO6)c4)cc3)nc12 | 39% | 28% | -8% | 100% (active) | inactive | inactive | inactive | inactive
COc1ccc(CC2(CO)CCN(Cc3ccc(O)c(Cl)c3)CC2)cc1 | 14% | -6% | -2% | 98% (active) | inactive | inactive | inactive | inactive
CCc1nnc2sc(-c3cccc(NC(=O)c4ccc(OC)c(Cl)c4)c3)nn12 | 55% (active) | 3% | -2% | 92% (active) | inactive | inactive | inactive | inactive
O=C(Nc1ccc2ccccc2c1)N(CCCn1ccnc1)Cc1csc(-c2ccc(CNCc3ccccc3)cc2)n1 | 53% (active) | 10% | 0% | 99% (active) | inactive | inactive | inactive | inactive
COc1ccc(-c2ccc(NC(=O)c3ccc(F)cc3)cc2)cc1CNC(C)C | 28% | 24% | 2% | 97% (active) | inactive | inactive | inactive | inactive
Cc1ccc(C(=O)Nc2ccc(Nc3ccnc4cc(-c5ccncc5)ccc34)cc2O)cc1 | 100% (active) | 14% | 1% | 97% (active) | inactive | inactive | inactive | inactive
Cc1cccc2[nH]c(-c3cccc(-c4ccc(NC(=O)c5ccoc5)cc4)c3)nc12 | 56% (active) | 65% (active) | -5% | 99% (active) | inactive | inactive | inactive | inactive
Cn1cncc1C(=O)NC1CCN(c2ccnc(Nc3ccc(F)cc3)n2)C1 (configuration not stated) | 83% (active) | 2% | -7% | 97% (active) | inactive | inactive | inactive | inactive

Reference: PubChem BioAssay
